# MK inhibit = S. pneumoniae MK inhibitors, primary screen, biochemical, PK/LDH-coupled NADH absorbance; mevalonate kinase [Streptococcus pneumoniae D39]; purified MK, PK/LDH-coupled NADH absorbance 340 nm; inhibition, % at 10 µM; 65,000 compounds, 0.48% hits; AID 555, 2006;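 active = ranked among the strongest by inhibition in the single 10 µM screen, a fixed top-ranked set picked for dose follow-up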
# Spn PMK inh = S. pneumoniae PMK inhibitors, primary screen, biochemical, mevalonate pathway, pilot trial included; 65,000 compounds, 0.49% hits; inhibition, % at 10 µM; purified PMK, PK/LDH-coupled NADH absorbance 340 nm; AID 539, 2006; phosphomevalonate kinase (Streptococcus pneumoniae D39);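 active = top-ranked compounds by inhibition in the single 10 µM screen, taking a fixed number of the strongest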;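 also: 0% = full reaction with DMSO carrier and 100% = background rate without enzyme reaction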
# Autofluor 339 = intrinsic fluorescence of library compounds, ex339/em460 – biochemical, MLSMR library, data from DPM-DC assay, artefact control, profiling panel; fluorescence fold increase at 10 µM; 65,000 compounds, 5.5% hits; AID 709, 2007; compound autofluorescence, ex339/em460 nm, NADH buffer; hits give high values; 1 = no-compound wells, NADH background;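 active = at 10 µM, mean starting fluorescence two-fold or more over control wells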;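 also: signal is the first read of a kinetic run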
# Spn DPM-DC inh = S. pneumoniae DPM-DC inhibitors, primary screen, biochemical, PK/LDH-coupled NADH fluorescence | purified DPM-DC | calls only at 10 µM | 65,000 compounds, 0.49% hits | AID 556, 2006;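 active = the 320 compounds with the highest percent inhibition in the single-dose primary screen, excluding strongly autofluorescent ones, cut at about 32% in these data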;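 also: kinetic rate of NADH fluorescence loss reporting ADP formed by the decarboxylase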
# NADH enzymes = inhibitors of PK/LDH coupling enzymes, profiling panel, artefact control, biochemical, MLSMR library | coupled PK/LDH NADH assays, four targets | IC50, µM (top dose mostly 10 µM), inactives show at the top dose inhibition | 65,000 compounds, 0.02% hits;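 active = single-dose screening hits from any of four coupled enzyme assays that gave an IC50 when retested across doses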;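 also: the DPM-DC format reads NADH fluorescence rather than 340 nm absorbance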
# Abs 340nm = compound light absorbance at 340 nm, profiling panel, artefact control, biochemical, MLSMR library, data from PS, PMK, MK assays; 65,000 tested, under 10 active; compound absorbance at 340 nm, fold over control; fold change at 10 µM; AID 708, 2007;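 active = at 10 µM dose, initial 340 nm absorbance at least 2 fold that of control wells; inactive = change under 2 fold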;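 also: initial absorbance extrapolated from kinetic A340 decline of NADH oxidation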
# Starred values were filed as active, the others as inactive; i = inactive; . = no result shown; + = active, no number. The list is not random: actives were taken first. Their share in the collection is about 6.5%.
SMILES,MK inhibit,Spn PMK inh,Autofluor 339,Spn DPM-DC inh,NADH enzymes,Abs 340nm
COCCCNC(=O)c1ccc2nc3ccccc3c(=O)n2c1,0.0,21.0,4.9*,.,11.0%,1.1
CCOC(=O)c1ccc2ncc(C(=O)OCC)c(NCc3ccco3)c2c1,13.0,10.0,3.78*,.,12.0%,1.08
Cn1cc(C(=O)NCCN2CCN(c3cccc(Cl)c3)CC2)c2c3ccccc3n(C)c2c1=O,0.0,5.0,2*,i,2.0%,1.08
COc1cccc(N2CCN(CC(=O)c3c[nH]c4ccc(OC)cc34)CC2C)c1 (stereo not drawn),3.0,7.0,1.09,i,3.0%,1
CCOc1cc2[nH]c(=O)n(CC3CCC(C(=O)NCCCOC)CC3)c(=O)c2cc1OCC (stereo not drawn),0.0,0.0,2.14*,i,0.0%,1.04
COC(=O)C1(C)Nc2ccccc2C(=O)N1c1ccccc1C (stereo not drawn),4.0,0.0,2.1*,.,2.0%,1.09
COC(=O)c1c(C)cc(C)n2c1nc1ccccc12,12.0,20.0,3.53*,.,16.0%,1.02
CCN(CC)S(=O)(=O)c1ccc(NC2c3ncccc3C(=O)N2Cc2ccccc2)cc1 (stereo not drawn),50.0*,12.0,1.08,i,21.0%,1.07
CC(C)OC(=O)C1C(=O)CC(C)(O)C(C(=O)OC(C)C)C1c1cccnc1 (stereo not drawn),0.0,27.0*,1.08,i,9.0%,1.01
COc1cc2c(cc1OC)/C(=C/C(=O)N1CCOCC1)NC(C)(C)C2,6.0,1.0,2.47*,+,13.0%,1.04
CCOC(=O)c1[nH]c2cc3c(cc2c1NC(=O)CN1CC(C)CC(C)C1)OCO3 (stereo not drawn),4.0,4.0,2.37*,.,4.0%,1.07
CCOc1cc(N2CCOCC2)c(OCC)cc1NC(=O)Cc1ccc(OC)c(OC)c1,5.0,26.0*,1.04,i,10.0%,0.99
CCC(=O)Nc1ccc(NC(=O)c2ccccn2)cn1,+,0.0,1.05,i,4.0%,1
CCOC(=O)c1cn2c3c(c(F)c(F)c(F)c3c1=O)SC(N1CCCC1)=N2,4.0,4.0,2.66*,i,4.0%,1.05
CCN(CC)C(=O)c1cn(C)c(=O)c2cc(OC)c(OC)cc12,9.0,0.0,1.16,i,3.0%,1.12
O=C(COc1nnc2ccccn12)N1CCN(S(=O)(=O)c2ccccc2)CC1,12.0,13.0,3.42*,.,4.0%,1.01
CCOc1ccc(-c2cc(C(=O)O)c3ccccc3n2)c(OCC)c1,6.0,0.0,1.78,i,6.0%,1.13
O=C1c2ccccc2C(=O)N1OCc1ccccc1,0.0,2.0,1.03,i,2.0%,1
CCn1c(SCC(=O)c2ccccc2)nc2c(c1=O)SC(C)C2 (stereo not drawn),40.0*,12.0,1.18,i,17.0%,1.12
CCOC(=O)CCc1c(C)c2ccc(OCC(=O)OC(C)C)cc2oc1=O,4.0,6.0,3.69*,.,5.0%,1.04
CSc1nnnn1CCn1nnnc1SC,0.0,4.0,0.88,i,2.0%,1.01
CC1(C)CC(=O)c2cc(OCC(=O)NCCCN3CCN(c4ccc(F)cc4)CC3)ccc2O1,0.0,9.0,3.65*,i,5.0%,1.03
CC(C)c1nc(N2CCOCC2)c(C#N)c2c1CCCC2,10.0,1.0,2.11*,.,6.0%,1
c1ccc(N2CCN(c3nc4ccccc4n4nnnc34)CC2)cc1,0.0,15.0,1.78,i,5.0%,1.06
C=CCn1c(-c2cccs2)nc2ccccc21,10.0,6.0,3.13*,.,8.0%,1.04
SMILES,MK inhibit,Spn PMK inh,Autofluor 339,Spn DPM-DC inh,NADH enzymes,Abs 340nm
COc1cc(-c2nnc(SCC#CCO)o2)cc(OC)c1OC,6.0,9.0,1.13,i,5.0%,1.03
COC(=O)C1=C(NC(=O)c2ccc(C)c(C)c2)CCS1,0.0,16.0,2.71*,i,5.0%,1.02
O=C1c2ccccc2NC2CCCCCN12 (stereo not drawn),9.0,13.0,3*,.,3.0%,0.99
O=C(Cn1ncn2cccc2c1=O)N1CCCCC1,5.0,9.0,1.06,i,5.0%,1.01
COc1ccc(CCNC(=O)CN2CCCc3ccccc32)cc1OC,0.0,9.0,1.02,i,3.0%,1
CCOc1cc2[nH]c(=O)n(CCCN3CCCC3=O)c(=O)c2cc1OCC,3.0,10.0,2.28*,i,8.0%,1.02
CCc1cc(=O)oc2cc(C)c(CN3CCCC3)c(O)c12,0.0,4.0,1.1,i,1.0%,1.04
CCCNC(=O)c1c(C)cc(=O)oc1C,0.0,16.0,2.06*,i,12.0%,1.22
COc1cccc(NS(=O)(=O)c2ccc3[nH]cc(C(=O)NCCN4CCOCC4)c(=O)c3c2)c1,7.0,16.0,1.4,i,8.0%,1.08
Nc1c(C(=O)NC2CCCC2)c2nc3ccccc3nc2n1N,14.0,12.0,1.16,i,9.0%,1.06
COc1cccc(/C(O)=C2/C(=O)C(=O)N(CCN(C)C)C2c2ccc(Br)cc2)c1 (stereo not drawn),0.0,0.0,1.02,i,0.0%,1.07
O=C(Nc1ccc(N2CCOCC2)c(Cl)c1)c1ncn[nH]1,6.0,11.0,1.06,i,6.0%,1.03
COc1ccc(S(=O)(=O)N(CCN2CCOCC2)Cc2cc(OC)ccc2OC)cc1,7.0,13.0,1.74,i,8.0%,0.99
CCCCNC(=O)COC(=O)c1cc2c(C)nn(-c3ccccc3)c2s1,8.0,17.0,2.55*,i,13.0%,1.04
CSc1ccc(/C=N/n2nnnc2N)cc1,12.0,7.0,5.02*,.,10.0%,1.22
CCC(Sc1nccn1C)C(=O)Nc1nnc(C)s1 (stereo not drawn),7.0,13.0,1.05,i,7.0%,1.03
O=C1CCc2cc(S(=O)(=O)N3CCC(C(=O)NCc4ccccn4)CC3)ccc2N1,9.0,0.0,1.05,i,2.0%,0.99
O=C(c1ccco1)N1CCN(C(=O)C(Sc2ccccc2)c2ccccc2)CC1 (stereo not drawn),11.0,6.0,1.1,i,6.0%,1.02
CCOc1ccc(C(=O)Nc2ccc(NC(=O)c3ccco3)c(Cl)c2)cc1Br,0.0,11.0,2.95*,i,4.0%,1.11
CCOC(=O)c1[nH]c(=O)[nH]c1CSCCO,5.0,10.0,1.14,i,5.0%,0.97
